Experimental data: PubChem BioAssay (NCATS)
“And” between values parts separate entries of the source, which are not always exact repeats. Identical values can stand only once. Records with an inconclusive call do not appear. Entries that show only a call come without a potency. The source made the active and inactive calls. Calls come from the whole dose curve.

assay: Cytotoxicity counterscreen for inhibitors of SARS-CoV-2 cell entry (AID 1645845); settings: cell viability (SARS-CoV-2 entry assay cells); series mostly up to 57.1 µM; activity change, negative = cytotoxicity: at the top concentration; note: nearly all actives have a fitted effect of over 50% in size
Method in brief: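 Expi293F/hACE2 cells seeded overnight; cpd pin-transferred in DMSO, 1 h preincubation, + media, 48 h 37 C 5% CO2; ATPLite 1step luminescence; normalized to cells and no cells.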

Row | SMILES | activity change, negative = cytotoxicity | outcome | Potency
1 | CC(C)COCC(CN(Cc1ccccc1)c1ccccc1)N1CCCC1 (stereo not drawn) | -29% (inactive) |  | 
2 | CC(C)NCC(O)COc1ccc(COCCOC(C)C)cc1 (stereo not drawn) |  | inactive | 
3 | C[C@H]1COc2c(C3(N)CC3)c(F)cc3c(=O)c(C(=O)O)cn1c23 |  | inactive | 
4 | C#C[C@]1(O)CC[C@H]2[C@@H]3CCc4cc(OC)ccc4[C@H]3CC[C@@]21C |  |  | inactive
5 | CCn1c(=O)c2c(nc(C=Cc3ccc(OC)c(OC)c3)n2C)n(CC)c1=O |  | inactive | 
6 | CCC(=O)O[C@]1(C(=O)SCF)[C@H](C)C[C@H]2[C@@H]3C[C@H](F)C4=CC(=O)C=C[C@]4(C)[C@@]3(F)[C@@H](O)C[C@@]21C |  |  | inactive
7 | CCCOc1ccc(C(=O)OCCN(CC)CC)cc1N |  |  | inactive
8 | CC(=O)N[C@H]1[C@H]([C@H](O)[C@H](O)CO)OC(C(=O)O)=C[C@@H]1N=C(N)N | 0.225% (inactive) |  | 
9 | CN1CCCN=C1COC(=O)C(O)(c1ccccc1)C1CCCCC1 (stereo not drawn) |  | inactive | 
10 | NS(=O)(=O)c1cc2c(cc1Cl)NCNS2(=O)=O |  |  | inactive
11 | C[N+]1(C)CCC(=C(c2ccccc2)c2ccccc2)CC1 |  | inactive | 
12 | CCN(CC)C(=O)C1CN2CCc3cc(OC)c(OC)cc3C2CC1OC(C)=O (stereo not drawn) | 4.36% (inactive) |  | 
13 | NS(=O)(=O)c1cc2c(cc1Cl)NC(C1CC3C=CC1C3)NS2(=O)=O (stereo not drawn) |  | inactive | 
14 | CC(C)C[C@@H](N)C(=O)O | 0.463% [at 27.1 µM] (inactive) |  | 
15 | CCOC(=O)OCC/C(SC(=O)OCC)=C(\C)N(C=O)Cc1cnc(C)nc1N | -0.2% (inactive) |  | 
16 | CCOC(=O)c1cccc(N)c1 |  | inactive | 
17 | Cc1cc(C)c(/C=C2\C(=O)Nc3ccccc32)[nH]1 |  | inactive | 
18 | O=C1CC2(CCCC2)CC(=O)N1CCCCN1CCN(c2ncccn2)CC1 | 3.84% (inactive) |  | 
19 | CCOC(=O)c1cc(=O)c2c(OCC(COc3cccc4oc(C(=O)OCC)cc(=O)c34)OC(=O)[C@@H](N)CCCCN)cccc2o1 |  | inactive | 
20 | Cc1c(-c2ccccc2)oc2c(C(=O)OCCN3CCCCC3)cccc2c1=O | -7.16% (inactive) |  | 

assay: Primary qHTS to identify inhibitors of SARS-CoV-2 cell entry (AID 1645846); settings: SARS-CoV-2 pseudovirus cell entry assay, luminescence; activity change, negative = inhibition: at 57.1 µM (top of the series) unless noted; series mostly up to 57.1 µM; note: nearly all actives have a fitted effect of over 45% in size; note: potency is the fitted concentration of half-maximal effect
Method in brief: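 Inhibition of spike-mediated entry was scored in human ACE2-transfected Expi293F cells. Particles were MLV-pseudotyped with Wuhan-Hu-1 S carrying a 19-aa C-terminal deletion; signal was luciferase after two days, scaled between spike PP and fusion-protein-free PP.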

Row | SMILES | Potency | outcome | activity change, negative = inhibition
21 | CCN(CC)CCOc1ccc(Cc2ccccc2)cc1 | 25.1 µM (active) |  | 
22 | CCCCC(=O)O[C@]1(C(=O)CO)CC[C@H]2[C@@H]3CCC4=CC(=O)CC[C@]4(C)[C@H]3[C@@H](O)C[C@@]21C |  | inactive | 
23 | C/C(=N/NC(=O)c1ccncc1)C(=O)O |  |  | -2.02%
24 | CCN1CCCC(OC(=O)C(c2ccccc2)c2ccccc2)C1 (stereo not drawn) |  |  | -0.255%
25 | CCC1Nc2cc(Cl)c(S(N)(=O)=O)cc2S(=O)(=O)N1 (stereo not drawn) |  | inactive | 
26 | C[C@]12CC[C@@H]3c4ccc(O)cc4CC[C@H]3[C@@H]1CCC2=O |  | inactive | 
27 | C/C=C/c1ccc(O)c(OC)c1 |  |  | -1.3%
28 | c1ccc(CN(CC2=NCCN2)c2ccccc2)cc1 |  | inactive | 
29 | O=C(OCc1ccccc1)c1ccc(O)cc1 |  | inactive | 
30 | C[C@H]1C[C@H]2[C@@H]3CCC4=CC(=O)C=C[C@]4(C)[C@@]3(Cl)[C@@H](O)C[C@]2(C)[C@@]1(O)C(=O)CO |  | inactive | 
31 | O=C(CCCCCCCCC#CI)Oc1ccccc1 |  |  | 1.58%
32 | CC(C)Cc1ccc(C(C)C(=O)OCc2ccccn2)cc1 (stereo not drawn) |  |  | -13.1%
33 | COc1ccccc1OC(=O)Oc1ccccc1OC |  | inactive | 
34 | O=C(OCC(COC(=O)c1cccnc1)(COC(=O)c1cccnc1)COC(=O)c1cccnc1)c1cccnc1 |  |  | -26.9%
35 | CC(=O)O[C@]1(C(C)=O)CC[C@H]2[C@@H]3C=C(Cl)C4=CC(=O)CC[C@]4(C)[C@H]3CC[C@@]21C |  |  | -27.6%
36 | COc1cc(NS(=O)(=O)c2ccc(N)cc2)ncn1 |  | inactive | 
37 | COc1cc(NS(=O)(=O)c2ccc(N)cc2)nc(OC)n1 |  |  | 2.7%
38 | CC1CC(=O)NN=C1c1ccc(NCC(C)(C)NCC(O)COc2cc(Cl)ccc2C#N)cc1 (stereo not drawn) |  |  | -23.2%
39 | CC(C)COCC(CN(Cc1ccccc1)c1ccccc1)N1CCCC1 (stereo not drawn) | 14.1 µM (active) |  | 

Row | SMILES | Potency | outcome | activity change, negative = inhibition
40 | CC(C)NCC(O)COc1ccc(COCCOC(C)C)cc1 (stereo not drawn) |  | inactive | 
41 | C[C@H]1COc2c(C3(N)CC3)c(F)cc3c(=O)c(C(=O)O)cn1c23 |  |  | -12.8%
42 | C#C[C@]1(O)CC[C@H]2[C@@H]3CCc4cc(OC)ccc4[C@H]3CC[C@@]21C | inactive |  | 
43 | CCn1c(=O)c2c(nc(C=Cc3ccc(OC)c(OC)c3)n2C)n(CC)c1=O |  | inactive | 
44 | CCC(=O)O[C@]1(C(=O)SCF)[C@H](C)C[C@H]2[C@@H]3C[C@H](F)C4=CC(=O)C=C[C@]4(C)[C@@]3(F)[C@@H](O)C[C@@]21C | inactive |  | 
45 | CCCOc1ccc(C(=O)OCCN(CC)CC)cc1N |  |  | 2.8% and -24.9%
46 | CC(=O)N[C@H]1[C@H]([C@H](O)[C@H](O)CO)OC(C(=O)O)=C[C@@H]1N=C(N)N |  |  | -0.176%
47 | CN1CCCN=C1COC(=O)C(O)(c1ccccc1)C1CCCCC1 (stereo not drawn) |  |  | 4.25%
48 | NS(=O)(=O)c1cc2c(cc1Cl)NCNS2(=O)=O | inactive |  | 
49 | C[N+]1(C)CCC(=C(c2ccccc2)c2ccccc2)CC1 |  |  | -5.21%
50 | CCN(CC)C(=O)C1CN2CCc3cc(OC)c(OC)cc3C2CC1OC(C)=O (stereo not drawn) |  | inactive | 
51 | NS(=O)(=O)c1cc2c(cc1Cl)NC(C1CC3C=CC1C3)NS2(=O)=O (stereo not drawn) |  | inactive | 
52 | CC(C)C[C@@H](N)C(=O)O |  |  | 3.85% [at 27.1 µM]
53 | CCOC(=O)OCC/C(SC(=O)OCC)=C(\C)N(C=O)Cc1cnc(C)nc1N |  | inactive | 
54 | CCOC(=O)c1cccc(N)c1 |  |  | -8.06%
55 | Cc1cc(C)c(/C=C2\C(=O)Nc3ccccc32)[nH]1 |  |  | -6.25%
56 | O=C1CC2(CCCC2)CC(=O)N1CCCCN1CCN(c2ncccn2)CC1 |  |  | 0.863%
57 | CCOC(=O)c1cc(=O)c2c(OCC(COc3cccc4oc(C(=O)OCC)cc(=O)c34)OC(=O)[C@@H](N)CCCCN)cccc2o1 |  | inactive | 
58 | Cc1c(-c2ccccc2)oc2c(C(=O)OCCN3CCCCC3)cccc2c1=O |  |  | -5.61%
